Measurements as given in PubChem BioAssay (NCATS).
Results filed as inconclusive are left out. A call without a number means that no potency is given here. The source made the active and inactive calls. The call rests on the fitted dose curve; in most records, active means well fitted inhibition curve with a large enough effect; inconclusive means small, poorly fitted or top-dose-only effect; inactive means flat fitted curve, though single readings scatter.

Tested on: ATS189
Test: qHTS profiling for inhibitors of Plasmodium falciparum proliferation (AID 504749); further: nearly all actives have a fitted effect of over 60% in size
Details: P. falciparum in erythrocytes, SYBR Green DNA, 72 h; series mostly up to 28.7 µM
Procedure, shortened: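 P. falciparum-infected erythrocytes (0.3% parasitemia, 2.5% hematocrit final) were exposed to compounds for 72 h at 37 C in 5% CO2, then lysed with SYBR Green buffer overnight at room temperature; parasite DNA fluorescence was normalized to artemisinin and DMSO controls.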

| Structure (SMILES) | Potency |
| --- | --- |
| COc1cc2c(cc1OC)CC(=O)N(CCCN(C)C[C@H]1Cc3cc(OC)c(OC)cc31)CC2 | inactive |
| O=C(O)c1nc(=O)[nH]c(=O)[nH]1 | inactive |
| CS(=O)(=O)c1ccc(C2=C(c3ccccc3)C(=O)OC2)cc1 | inactive |
| CN1CCN2c3ncccc3Cc3ccccc3C2C1 (centres undefined) | inactive |
| NS(=O)(=O)c1cc(Cl)c(Cl)c(S(N)(=O)=O)c1 | inactive |
| N#CC(c1ccc(Cl)cc1)c1c(Cl)cc(-n2ncc(=O)[nH]c2=O)cc1Cl (centres undefined) | inactive |
| COc1ccnc(CS(=O)c2nc3ccc(OC(F)F)cc3[nH]2)c1OC (centres undefined) | inactive |
| N#Cc1c(N(CC(=O)O)CC(=O)O)sc(C(=O)O)c1CC(=O)O | inactive |
| C=C1c2cccc(O)c2C(O)=C2C(=O)[C@@]3(O)C(O)=C(C(N)=O)C(=O)[C@@H](N(C)C)[C@@H]3[C@@H](O)[C@H]12 | inactive |
